This is one part of the list. The true hit rate is not given.
B1: HC2235 (peptide)
chain: CAEVVTSTHVAGNASASA
B2: HC1528 (peptide)
chain: CAVCGDDLVVAGNASASA
B3: HC1530 (peptide)
chain: CADLVVICESAGNASASA
B4: HC836 (peptide)
chain: CAPPGSVTVPAGNASASA
B5: HC2154 (peptide)
chain: CAKVVTSTWVAGNASASA
B6: HC68 (peptide)
chain: CATTPCMGSWAGNASASA
B7: HC65 (peptide)
chain: CATTPCIGSWAGNASASA
B8: HC67 (peptide)
chain: CATTPCWGSWAGNASASA
B9: HC1114 (peptide)
chain: CAGPGEGAVQAGNASASA
B10: FS-1612 (peptide)
chain: CASDSRHSRQAGNASASA
B11: FS-243 (peptide)
chain: CAGKSRNKRQAGNASASA
B12: FS-1520 (peptide)
chain: CAEKTRHARQAGNASASA
B13: FS-1184 (peptide)
chain: CAAMGRGKRQAGNASASA
B14: HC1089 (peptide)
chain: CAAGVAGALVAGNASASA
B15: FS-2630 (peptide)
chain: CAEKRRSADIAGNASASA
B16: FS-579 (peptide)
chain: CAALDRTKRQAGNASASA
B17: HC944 (peptide)
chain: CAHIDAHFLSAGNASASA
B18: HC246 (peptide)
chain: CAGCSFSIFLAGNASASA
B19: HC2186 (peptide)
chain: CAEVMTSTWVAGNASASA
B20: HC827 (peptide)
chain: CALDQAETAGAGNASASA
B21: HC2356 (peptide)
chain: CAEVGCHRPSAGNASASA
B22: HC1375 (peptide)
chain: CAALVTPCAAAGNASASA
B23: HC1844 (peptide)
chain: CATIPCSGSWAGNASASA
B24: FS-1084 (peptide)
chain: CASPSVRKRQAGNASASA
B25: FS-1243 (peptide)
chain: CAPRLRRKRQAGNASASA
B26: FS-1328 (peptide)
chain: CAGKSRRKRQAGNASASA
B27: DV1 (peptide)
chain: CAGKKRRPVKAGNASASA
B28: FS-420 (peptide)
chain: CAFTSRFKRQAGNASASA
B29: FS-516 (peptide)
chain: CAVSVRRKRQAGNASASA
B30: HC47 (peptide)
chain: CATTPWSGSWAGNASASA
B31: HC2004 (peptide)
chain: CAVICCSMSYAGNASASA
B32: HC687 (peptide)
chain: CANQVEGEVQAGNASASA
B33: FS-231 (peptide)
chain: CAEKSRAKRQAGNASASA
B34: HC2313 (peptide)
chain: CARVPCHRPSAGNASASA
B35: FS-80 (peptide)
chain: CAQKVRPRRWAGNASASA
B36: FS-1393 (peptide)
chain: CARDVRSRRPAGNASASA
B37: FS-328 (peptide)
chain: CAFRVRSRRWAGNASASA
B38: FS-235 (peptide)
chain: CAFRNRNQRIAGNASASA
B39: FS-1605 (peptide)
chain: CAQKDRARRPAGNASASA
B40: FS-2540 (peptide)
chain: CAKAKRSVPPAGNASASA
B41: HC1320 (peptide)
chain: CAPKSPPVPPAGNASASA
B42: FS-2876 (peptide)
chain: CAPLKRSVSLAGNASASA
B43: HC1615 (peptide)
chain: CALRKLGVPPAGNASASA
B44: FS-2477 (peptide)
chain: CAGLKRSVSRAGNASASA
B45: FS-2247 (peptide)
chain: CAKIKRSVSPAGNASASA

Target: furin, P09958
Test: furin cleavage Z-score vs untreated control; higher = more cleavage, active = 3.5 or more, inactive = 1 or less, 8 variable residues between constant flanks
In short: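 Purified furin cleaved 8-mer peptides that were fused to a cDNA oligonucleotide and held on magnetic beads by their N-terminus. Each 0.01 ml reaction used a 1:10 enzyme:substrate ratio in 50 mM HEPES pH 7.5 with CaCl2 and NaCl and ran 7.5, 15 or 30 min. Released DNA was adapter-tagged by PCR and sequenced, and read counts gave abundance. The cleavage Z-score came from log counts against furin-free reactions, lowess-adjusted and scaled by median absolute deviation.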

Chain of furin, P09958 (P09958 whole entry): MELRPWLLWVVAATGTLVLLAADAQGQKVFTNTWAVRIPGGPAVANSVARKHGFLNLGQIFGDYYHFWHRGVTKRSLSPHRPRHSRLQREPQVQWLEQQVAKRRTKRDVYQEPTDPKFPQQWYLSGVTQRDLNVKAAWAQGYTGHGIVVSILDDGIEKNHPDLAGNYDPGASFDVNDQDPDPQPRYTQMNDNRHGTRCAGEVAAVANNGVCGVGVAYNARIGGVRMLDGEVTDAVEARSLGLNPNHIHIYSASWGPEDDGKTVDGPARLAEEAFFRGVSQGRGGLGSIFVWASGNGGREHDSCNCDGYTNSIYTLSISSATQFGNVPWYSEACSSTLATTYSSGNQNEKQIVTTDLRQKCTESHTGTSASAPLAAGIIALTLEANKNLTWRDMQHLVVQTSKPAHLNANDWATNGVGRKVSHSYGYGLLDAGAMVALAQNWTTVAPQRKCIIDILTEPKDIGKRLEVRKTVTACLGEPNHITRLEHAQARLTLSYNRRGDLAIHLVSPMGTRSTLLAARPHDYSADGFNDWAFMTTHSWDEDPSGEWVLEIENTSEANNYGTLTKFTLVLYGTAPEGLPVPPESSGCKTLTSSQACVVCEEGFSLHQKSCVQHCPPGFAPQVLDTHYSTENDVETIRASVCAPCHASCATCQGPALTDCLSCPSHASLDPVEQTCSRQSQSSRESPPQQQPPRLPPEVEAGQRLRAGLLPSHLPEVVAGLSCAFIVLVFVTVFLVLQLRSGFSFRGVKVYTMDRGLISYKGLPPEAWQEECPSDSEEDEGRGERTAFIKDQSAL

| Sequence | furin cleavage Z-score (7.5 min) | furin cleavage Z-score (15 min) | furin cleavage Z-score (30 min) |
| --- | --- | --- | --- |
| B1 | -0.582 (inactive) | 0.167 (inactive) | -1.55 (inactive) |
| B2 | -2.27 (inactive) | -1.44 (inactive) | -0.381 (inactive) |
| B3 | 0.357 (inactive) | -1.48 (inactive) | 1.02 |
| B4 | 0.584 (inactive) | 0.308 (inactive) | -0.638 (inactive) |
| B5 | -1.02 (inactive) | 1.09 | -1.67 (inactive) |
| B6 | 1.12 | 0.786 (inactive) | -0.593 (inactive) |
| B7 | 0.499 (inactive) | 3.77 (active) | 2 |
| B8 | 0.261 (inactive) | 1.14 | 1.23 |
| B9 | -0.225 (inactive) | -1.41 (inactive) | -1.21 (inactive) |
| B10 | 0.00727 (inactive) | 0.0993 (inactive) | 0.17 (inactive) |
| B11 | 10.4 (active) | 10.6 (active) | 10.1 (active) |
| B12 | 8.09 (active) | 8.28 (active) | 7.03 (active) |
| B13 | 9.02 (active) | 8.89 (active) | 8.8 (active) |
| B14 | -0.652 (inactive) | -0.752 (inactive) | 0.946 (inactive) |
| B15 | -0.771 (inactive) | -1.51 (inactive) | -0.666 (inactive) |
| B16 | 11.8 (active) | 12.8 (active) | 11 (active) |
| B17 | -0.528 (inactive) | -1.68 (inactive) | -0.674 (inactive) |
| B18 | -1.55 (inactive) | -1.86 (inactive) | 0.305 (inactive) |
| B19 | -0.944 (inactive) | -0.894 (inactive) | -0.0736 (inactive) |
| B20 | 0.305 (inactive) | 0.588 (inactive) | 0.353 (inactive) |
| B21 | 0.279 (inactive) | 0.829 (inactive) | 0.483 (inactive) |
| B22 | -0.826 (inactive) | -0.333 (inactive) | -1.48 (inactive) |
| B23 | -0.402 (inactive) | -1.52 (inactive) | -0.285 (inactive) |

| Sequence | furin cleavage Z-score (7.5 min) | furin cleavage Z-score (15 min) | furin cleavage Z-score (30 min) |
| --- | --- | --- | --- |
| B24 | 1.65 | 1.54 | 0.547 (inactive) |
| B25 | 10.3 (active) | 9.75 (active) | 8.73 (active) |
| B26 | 11.6 (active) | 12.5 (active) | 8.34 (active) |
| B27 | 0.52 (inactive) | 1.23 | 0.39 (inactive) |
| B28 | 10.7 (active) | 10.3 (active) | 8.02 (active) |
| B29 | 11.2 (active) | 12.2 (active) | 9.86 (active) |
| B30 | -0.899 (inactive) | -0.0349 (inactive) | -1.02 (inactive) |
| B31 | -1.33 (inactive) | -0.628 (inactive) | 0.99 (inactive) |
| B32 | -1.48 (inactive) | -0.19 (inactive) | -1.34 (inactive) |
| B33 | 9.72 (active) | 8.1 (active) | 6.51 (active) |
| B34 | -0.0296 (inactive) | 0.363 (inactive) | -0.117 (inactive) |
| B35 | 9.9 (active) | 11.7 (active) | 9.5 (active) |
| B36 | 0.0934 (inactive) | 0.513 (inactive) | 0.621 (inactive) |
| B37 | 8.66 (active) | 9.61 (active) | 9.2 (active) |
| B38 | -0.28 (inactive) | -1.55 (inactive) | 0.794 (inactive) |
| B39 | 0.51 (inactive) | -1.09 (inactive) | 0.363 (inactive) |
| B40 | 9.65 (active) | 9.24 (active) | 7.46 (active) |
| B41 | -0.644 (inactive) | 0.94 (inactive) | -0.0681 (inactive) |
| B42 | 0.317 (inactive) | 2.22 | 2.88 |
| B43 | 0.313 (inactive) | 0.845 (inactive) | 0.629 (inactive) |
| B44 | -0.266 (inactive) | -1.67 (inactive) | 0.712 (inactive) |
| B45 | 4.13 (active) | 3.63 (active) | 4.32 (active) |
